The test addresses furin, P09958. Put plainly: furin cleavage Z-score vs untreated control; higher = more cleavage, active = 3.5 or more, inactive = 1 or less, 8 variable residues between constant flanks. In outline:
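The cleavage Z-score was derived for purified furin acting on 8-mer peptides held on magnetic beads and fused to a cDNA oligonucleotide. Digests lasted 7.5, 15 or 30 min at 1:10 enzyme:substrate in 50 mM HEPES pH 7.5 with CaCl2 and NaCl. Sequencing counts of released DNA, log-transformed against furin-free reactions, were lowess-adjusted and scaled by median absolute deviation.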

Some of the results follow. The true hit rate is not given.

Sequence of furin, P09958 (P09958 whole entry, the tested form may be a part): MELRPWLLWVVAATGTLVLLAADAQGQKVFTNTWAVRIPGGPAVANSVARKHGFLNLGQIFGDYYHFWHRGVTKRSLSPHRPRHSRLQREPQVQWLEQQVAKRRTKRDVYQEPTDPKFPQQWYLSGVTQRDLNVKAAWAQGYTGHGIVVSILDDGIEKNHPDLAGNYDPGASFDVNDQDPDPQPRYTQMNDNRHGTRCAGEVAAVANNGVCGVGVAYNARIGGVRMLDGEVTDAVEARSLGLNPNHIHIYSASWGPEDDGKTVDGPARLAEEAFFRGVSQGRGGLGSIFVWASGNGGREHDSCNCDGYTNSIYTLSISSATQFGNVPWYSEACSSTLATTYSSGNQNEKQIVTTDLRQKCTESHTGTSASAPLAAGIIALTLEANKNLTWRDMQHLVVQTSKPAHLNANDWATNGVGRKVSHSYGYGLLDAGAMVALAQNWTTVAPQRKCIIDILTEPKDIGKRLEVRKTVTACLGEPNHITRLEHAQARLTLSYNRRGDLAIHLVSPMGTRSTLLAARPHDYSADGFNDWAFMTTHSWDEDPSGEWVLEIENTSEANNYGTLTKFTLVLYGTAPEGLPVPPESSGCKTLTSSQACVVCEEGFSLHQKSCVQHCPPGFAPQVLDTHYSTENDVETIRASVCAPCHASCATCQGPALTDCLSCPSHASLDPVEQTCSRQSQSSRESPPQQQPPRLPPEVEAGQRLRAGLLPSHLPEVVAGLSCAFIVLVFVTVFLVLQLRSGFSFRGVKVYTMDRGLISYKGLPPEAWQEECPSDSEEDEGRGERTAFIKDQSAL

On to CAVVCCSMSCAGNASASA [HC2100], for which the “furin cleavage Z-score” value runs as follows: (7.5 min) -1.04 (inactive); (15 min) -1.97 (inactive); (30 min) -0.294 (inactive).
For the sequence CANDARRTRSAGNASASA [FS-693], the “furin cleavage Z-score” value was 6.7 (active) (7.5 min), 7.77 (active) (15 min) and 7.39 (active) (30 min).
Regarding CAKSPRRTRSAGNASASA [FS-1351], the “furin cleavage Z-score” value (7.5 min) was 5.21 (active), the “furin cleavage Z-score” value (15 min) was 4.36 (active) and the “furin cleavage Z-score” value (30 min) stood at 2.84.
In the case of CAESTTPCSGAGNASASA [HC1977], the “furin cleavage Z-score” value (7.5 min) was -0.591 (inactive), the “furin cleavage Z-score” value (15 min) was 0.488 (inactive) and the “furin cleavage Z-score” value (30 min) was -0.368 (inactive).
As for CAGTTDRSGAAGNASASA [HC419], the “furin cleavage Z-score” value reads like this: (7.5 min) 1; (15 min) 2.15; (30 min) -0.141 (inactive).
The corresponding values for CALPYIEQGMAGNASASA [HC1018] are -0.393 (inactive), -0.653 (inactive) and 2.95.
For CALRSRSGRSAGNASASA [FS-57] the same measures were 4.75 (active), 5.58 (active) and 4.32 (active).
In the case of CAQQHRQGRSAGNASASA [FS-1391], the “furin cleavage Z-score” value by setting is: (7.5 min) 6.09 (active); (15 min) 6.71 (active); (30 min) 6.63 (active).
As to CALRLRKGRSAGNASASA [FS-613], the “furin cleavage Z-score” value was 2.52 (7.5 min), 2.83 (15 min) and 0.738 (inactive) (30 min).
For CAQDPRSGRSAGNASASA [FS-846], the “furin cleavage Z-score” value is, setting by setting: (7.5 min) 0.797 (inactive); (15 min) -0.812 (inactive); (30 min) -0.37 (inactive).
As for CAEQGRQGRSAGNASASA [FS-416], the “furin cleavage Z-score” value was -1.07 (inactive) (7.5 min), -0.0349 (inactive) (15 min) and 0.708 (inactive) (30 min).
For the sequence CALRSRWGRSAGNASASA [FS-1370], the “furin cleavage Z-score” value was 6.03 (active) (7.5 min), 5.71 (active) (15 min) and 6.06 (active) (30 min).
In the case of CAQRERSGRSAGNASASA [FS-1057], the “furin cleavage Z-score” value (7.5 min) is 4.28 (active), the “furin cleavage Z-score” value (15 min) was 6.49 (active) and the “furin cleavage Z-score” value (30 min) was 6.16 (active).
For CATNSRGENCAGNASASA [HC1504] the same measures were 0.0549 (inactive), 0.267 (inactive) and 0.425 (inactive).
For the sequence CATTPCSGSAAGNASASA [HC1923], the “furin cleavage Z-score” value reads like this: (7.5 min) 0.77 (inactive); (15 min) -1.08 (inactive); (30 min) -0.465 (inactive).
On to CATGDFDSVIAGNASASA [HC883], for which the “furin cleavage Z-score” value is -0.133 (inactive) (7.5 min), -1.34 (inactive) (15 min) and -0.511 (inactive) (30 min).
Turning to CAGSFRSLRSAGNASASA [FS-433], the “furin cleavage Z-score” value by setting is: (7.5 min) -0.832 (inactive); (15 min) -0.397 (inactive); (30 min) -0.333 (inactive).
Take CANRGIGKRSAGNASASA [FS-65]: the “furin cleavage Z-score” value by setting is: (7.5 min) 7.18 (active); (15 min) 8.2 (active); (30 min) 7.79 (active).
For the sequence CAKRRLQKRSAGNASASA [FS-1638], the “furin cleavage Z-score” value is, setting by setting: (7.5 min) 11.7 (active); (15 min) 9.73 (active); (30 min) 9.24 (active).
Turning to CANLMRPKRSAGNASASA [FS-137], the “furin cleavage Z-score” value is, setting by setting: (7.5 min) 11.8 (active); (15 min) 11.3 (active); (30 min) 8.61 (active).
The corresponding values for CAGSFRGKRSAGNASASA [FS-1206] are 11.1 (active), 11.4 (active) and 8.01 (active).
As to CACQRGYKGVAGNASASA [HC1166], the “furin cleavage Z-score” value is -1.45 (inactive) (7.5 min), -3.75 (inactive) (15 min) and -2.51 (inactive) (30 min).
CAEWEVPCHRAGNASASA [HC2448]: the “furin cleavage Z-score” value is, setting by setting: (7.5 min) 1.07; (15 min) 2.14; (30 min) 0.904 (inactive).
As for CAIGSVGLGKAGNASASA [HC1080], the “furin cleavage Z-score” value runs as follows: (7.5 min) 1.13; (15 min) 0.942 (inactive); (30 min) -0.856 (inactive).
Regarding CAETPCSGSWAGNASASA [HC1832], the “furin cleavage Z-score” value (7.5 min) was -0.56 (inactive), the “furin cleavage Z-score” value (15 min) was -0.454 (inactive) and the “furin cleavage Z-score” value (30 min) is -0.69 (inactive).
For CAGINAVAYYAGNASASA [HC866] the same measures were -0.468 (inactive), -1.09 (inactive) and -1.09 (inactive).
Regarding CARSRKEVELAGNASASA [FS-2089], the “furin cleavage Z-score” value (7.5 min) was 0.0687 (inactive), the “furin cleavage Z-score” value (15 min) was 0.38 (inactive) and the “furin cleavage Z-score” value (30 min) was -1.75 (inactive).
On to CACGGRGKRSAGNASASA [FS-14], for which the “furin cleavage Z-score” value by setting is: (7.5 min) 8.41 (active); (15 min) 9.33 (active); (30 min) 7.54 (active).
On to CALKPRPKRSAGNASASA [FS-609], for which the “furin cleavage Z-score” value is, setting by setting: (7.5 min) 10.8 (active); (15 min) 12.3 (active); (30 min) 9.88 (active).
On to CALRKYPKRSAGNASASA [FS-358], for which the “furin cleavage Z-score” value by setting is: (7.5 min) 0.0194 (inactive); (15 min) 0.839 (inactive); (30 min) 1.49.
CADELRGKRSAGNASASA [FS-754]: the “furin cleavage Z-score” value by setting is: (7.5 min) -0.105 (inactive); (15 min) 0.269 (inactive); (30 min) -1.01 (inactive).
For CARKRAQKRSAGNASASA [FS-1064], the “furin cleavage Z-score” value by setting is: (7.5 min) 8.12 (active); (15 min) 9.12 (active); (30 min) 7.74 (active).
In the case of CALKRRGKRSAGNASASA [FS-350], the “furin cleavage Z-score” value runs as follows: (7.5 min) 12.2 (active); (15 min) 12.5 (active); (30 min) 8.44 (active).

The values are drawn from the supplement of paper PMC3545927.
